# From PubChem BioAssay (EPA / NIEHS)
# Results filed as inconclusive are left out. Active and inactive are the calls of the source. How the source made its calls: active means hit-call score of the fitted dose curve at least 0.9, where 1 is the maximum; inconclusive means response in the unintended direction; inactive means score below 0.9.
# Key:
# [1] = biological target: human Matrix Metalloproteinase-1 (MMP1), MMP1 (gene 4312) (UniProt P03956); assay: NVS_ENZ_hMMP1: NovaScreen (NVS) Enzymatic Assay for human Matrix Metalloproteinase-1 (MMP1) (AID 2283181)
# Chain of human Matrix Metalloproteinase-1 (MMP1), MMP1 (gene 4312) (P03956 whole entry, looked up): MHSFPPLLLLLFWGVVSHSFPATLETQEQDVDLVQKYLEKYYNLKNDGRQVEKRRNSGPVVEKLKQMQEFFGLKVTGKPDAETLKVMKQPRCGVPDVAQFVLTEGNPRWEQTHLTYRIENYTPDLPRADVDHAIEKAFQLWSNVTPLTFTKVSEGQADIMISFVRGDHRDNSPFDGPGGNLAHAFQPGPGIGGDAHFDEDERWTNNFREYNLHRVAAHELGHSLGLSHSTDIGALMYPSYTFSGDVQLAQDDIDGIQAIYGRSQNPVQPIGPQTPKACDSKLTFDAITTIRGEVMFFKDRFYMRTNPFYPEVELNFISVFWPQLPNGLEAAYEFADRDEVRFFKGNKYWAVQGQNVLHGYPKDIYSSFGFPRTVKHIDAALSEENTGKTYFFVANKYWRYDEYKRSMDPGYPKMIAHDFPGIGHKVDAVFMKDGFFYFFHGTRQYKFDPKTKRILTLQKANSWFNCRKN
# How it was run: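 Cell-free fluorescent substrate assay of human MMP1, read after 1 h. A single 25 uM duplicate screen was followed by concentration series to a maximum of 50 uM for actives meeting threshold; inhibition analysed against DMSO baseline.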
# [2] = biological target: human Matrix Metalloproteinase-3 (MMP3), MMP3 (gene 4314) (UniProt P08254); assay: NVS_ENZ_hMMP3: NovaScreen (NVS) Enzymatic Assay for human Matrix Metalloproteinase-3 (MMP3) (AID 2283185)
# Description: NVS_ENZ_hMMP3 is a biochemical, single-readout assay that uses extracted gene-proteins in a cell-free assay. Measurements were taken 1 hour after chemical dosing in a 96-well plate.NVS_ENZ_hMMP3 is one of one assay component(s) measured or calculated from the NVS_ENZ_hMMP3 assay. It is designed to make measurements of enzyme activity, a form of enzyme reporter, as detected with fluorescence intensity signals by Fluorescence technology.Data from the assay component NVS_ENZ_hMMP3 was analyzed into 1 assay endpoint. This assay endpoint, NVS_ENZ_hMMP3, was analyzed in the positive analysis fitting direction relative to DMSO as the negative control and baseline of activity. […] Furthermore, this assay endpoint can be referred to as a primary readout, because this assay has produced multiple assay endpoints where this one serves a enzymatic activity function. […]
# Binding assays used specific radioligands (tritiated, iodinated) with non-radioactive competitive displacement ligands in agonist or antagonist protocols (as indicated) and various reference compounds and inhibitors to titrate specific binding to receptors and transporters. Most enzyme assays (CYPs, kinases, phosphatases, proteases, HDACs) used recombinant protein and specific substrates (fluorescence mostly, some colorimetric and radioactive) and inhibitors, followed by a biochemical separation of substrate and product. […]
# [3] = biological target: human Phosphoinositide 3-kinase alpha (PI3Ka), PIK3CA (gene 5290) (UniProt P42336); assay: NVS_ENZ_hPI3Ka: NovaScreen (NVS) Enzymatic Assay for human Phosphoinositide 3-kinase alpha (PI3Ka) (AID 2283196)
# Chain of human Phosphoinositide 3-kinase alpha (PI3Ka), PIK3CA (gene 5290) (P42336 whole entry, looked up): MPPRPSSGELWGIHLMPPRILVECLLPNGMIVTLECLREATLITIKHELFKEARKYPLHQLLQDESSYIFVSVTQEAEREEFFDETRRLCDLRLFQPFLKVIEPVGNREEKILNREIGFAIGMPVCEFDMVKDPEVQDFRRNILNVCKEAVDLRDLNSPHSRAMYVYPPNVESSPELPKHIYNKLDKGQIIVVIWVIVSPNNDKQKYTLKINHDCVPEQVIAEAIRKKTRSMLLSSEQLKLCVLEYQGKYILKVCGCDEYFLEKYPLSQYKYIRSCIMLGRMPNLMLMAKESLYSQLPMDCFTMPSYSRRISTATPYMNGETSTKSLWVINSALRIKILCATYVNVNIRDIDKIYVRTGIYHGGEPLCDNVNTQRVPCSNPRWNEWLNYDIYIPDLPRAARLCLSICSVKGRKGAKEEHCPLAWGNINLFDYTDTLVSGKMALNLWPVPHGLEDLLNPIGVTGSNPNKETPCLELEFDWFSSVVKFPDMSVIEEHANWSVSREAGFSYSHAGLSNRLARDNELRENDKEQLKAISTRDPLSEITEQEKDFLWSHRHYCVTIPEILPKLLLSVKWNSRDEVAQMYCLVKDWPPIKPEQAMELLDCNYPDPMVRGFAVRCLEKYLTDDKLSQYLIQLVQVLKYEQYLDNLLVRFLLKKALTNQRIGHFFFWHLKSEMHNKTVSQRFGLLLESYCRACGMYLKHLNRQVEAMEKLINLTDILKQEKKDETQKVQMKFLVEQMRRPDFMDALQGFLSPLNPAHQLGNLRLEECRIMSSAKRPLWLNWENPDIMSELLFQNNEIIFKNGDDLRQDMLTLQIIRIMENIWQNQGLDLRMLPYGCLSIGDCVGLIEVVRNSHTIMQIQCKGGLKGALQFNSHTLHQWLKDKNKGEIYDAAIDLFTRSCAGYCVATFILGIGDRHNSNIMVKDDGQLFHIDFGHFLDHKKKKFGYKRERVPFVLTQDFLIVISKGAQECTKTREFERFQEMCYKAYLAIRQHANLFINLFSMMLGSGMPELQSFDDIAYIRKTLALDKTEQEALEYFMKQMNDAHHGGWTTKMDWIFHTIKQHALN
# How it was run: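 Recombinant human PI3Kα with fluorescent substrate, 1 h, product separated by electrophoretic mobility shift; 25 uM duplicate screen, hits (e.g., 30% inhibition) retested singly up to 50 uM; loss of signal vs DMSO.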
# [4] = biological target: Serine/threonine-protein phosphatase PP1-alpha catalytic subunit (Homo sapiens) (UniProt P62136); assay: NVS_ENZ_hPPP1CA: NovaScreen (NVS) Enzymatic Assay for human Protein Phosphatase 1 Aatalytic subunit Alpha (PPP1CA) (AID 2283200)
# Chain of Serine/threonine-protein phosphatase PP1-alpha catalytic subunit (Homo sapiens) (P62136 whole entry, looked up): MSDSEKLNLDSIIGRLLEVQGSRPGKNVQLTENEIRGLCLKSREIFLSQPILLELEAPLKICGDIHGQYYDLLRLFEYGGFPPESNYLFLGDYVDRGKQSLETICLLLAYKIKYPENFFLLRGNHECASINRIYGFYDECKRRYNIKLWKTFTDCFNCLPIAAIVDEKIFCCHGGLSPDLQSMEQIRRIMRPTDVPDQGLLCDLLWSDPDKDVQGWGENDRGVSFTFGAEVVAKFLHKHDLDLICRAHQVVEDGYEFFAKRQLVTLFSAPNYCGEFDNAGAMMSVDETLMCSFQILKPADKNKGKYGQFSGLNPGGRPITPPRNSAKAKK
# How it was run: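 Chemicals were first screened in duplicate at 25 uM, and those passing threshold (e.g. 30% inhibition) were run as concentration series to 50 uM. Cell-free recombinant protein, 1.33 h read, fluorescent substrate/product mobility-shift detection, normalised to DMSO.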
# [5] = biological target: human Matrix Metalloproteinase-7 (MMP7), MMP7 (gene 4316) (UniProt P09237); assay: NVS_ENZ_hMMP7: NovaScreen (NVS) Enzymatic Assay for human Matrix Metalloproteinase-7 (MMP7) (AID 2283183)
# Chain of human Matrix Metalloproteinase-7 (MMP7), MMP7 (gene 4316) (P09237 whole entry, looked up): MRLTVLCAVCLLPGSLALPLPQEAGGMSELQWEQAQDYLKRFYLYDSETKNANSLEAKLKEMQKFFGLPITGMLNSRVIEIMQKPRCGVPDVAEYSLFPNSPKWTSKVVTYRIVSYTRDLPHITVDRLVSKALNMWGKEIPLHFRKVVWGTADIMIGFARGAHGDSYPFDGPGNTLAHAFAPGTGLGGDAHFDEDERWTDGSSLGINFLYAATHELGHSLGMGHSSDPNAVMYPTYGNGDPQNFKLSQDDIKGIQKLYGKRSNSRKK
# How it was run: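 Compounds first tested at 25 uM in duplicate, then at up to 50 uM in concentration series if active. Protease activity measured by fluorescence intensity 1 h after dosing, with fitting relative to DMSO.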
# [6] = biological target: human Matrix Metalloproteinase-2 (MMP2), MMP2 (gene 4313) (UniProt P08253); assay: NVS_ENZ_hMMP2: NovaScreen (NVS) Enzymatic Assay for human Matrix Metalloproteinase-2 (MMP2) (AID 2283184)
# Chain of human Matrix Metalloproteinase-2 (MMP2), MMP2 (gene 4313) (P08253 whole entry, looked up): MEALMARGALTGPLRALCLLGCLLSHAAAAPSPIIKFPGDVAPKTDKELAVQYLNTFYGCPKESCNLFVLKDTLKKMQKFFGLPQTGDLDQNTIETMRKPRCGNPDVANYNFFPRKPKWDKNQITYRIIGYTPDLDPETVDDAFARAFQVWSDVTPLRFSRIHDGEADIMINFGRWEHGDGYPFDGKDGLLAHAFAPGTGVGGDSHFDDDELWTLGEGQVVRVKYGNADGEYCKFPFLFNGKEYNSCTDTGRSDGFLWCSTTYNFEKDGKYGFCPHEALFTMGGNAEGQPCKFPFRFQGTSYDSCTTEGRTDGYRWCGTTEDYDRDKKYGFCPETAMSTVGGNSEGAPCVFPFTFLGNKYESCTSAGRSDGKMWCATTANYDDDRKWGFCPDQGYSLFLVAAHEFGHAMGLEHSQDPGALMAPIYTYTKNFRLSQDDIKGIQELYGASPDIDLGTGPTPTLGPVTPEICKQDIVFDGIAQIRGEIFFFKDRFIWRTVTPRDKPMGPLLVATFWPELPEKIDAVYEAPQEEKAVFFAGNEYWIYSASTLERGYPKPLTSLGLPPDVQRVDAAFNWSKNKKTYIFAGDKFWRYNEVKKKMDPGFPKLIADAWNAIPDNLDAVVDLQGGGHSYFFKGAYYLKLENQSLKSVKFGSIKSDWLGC
# How it was run: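 Compounds first screened in duplicate at a single 25 uM, with actives followed up in concentration series. Recombinant human MMP2 cleaves a fluorogenic substrate; fluorescence taken at 1 h, inhibition fitted relative to DMSO.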
# [7] = biological target: human Phosphodiesterase 4A1 (PDE4A1), PDE4A (gene 5141) (UniProt P27815); assay: NVS_ENZ_hPDE4A1: NovaScreen (NVS) Enzymatic Assay for human Phosphodiesterase 4A1 (PDE4A1) (AID 2283191)
# Chain of human Phosphodiesterase 4A1 (PDE4A1), PDE4A (gene 5141) (P27815 whole entry, looked up): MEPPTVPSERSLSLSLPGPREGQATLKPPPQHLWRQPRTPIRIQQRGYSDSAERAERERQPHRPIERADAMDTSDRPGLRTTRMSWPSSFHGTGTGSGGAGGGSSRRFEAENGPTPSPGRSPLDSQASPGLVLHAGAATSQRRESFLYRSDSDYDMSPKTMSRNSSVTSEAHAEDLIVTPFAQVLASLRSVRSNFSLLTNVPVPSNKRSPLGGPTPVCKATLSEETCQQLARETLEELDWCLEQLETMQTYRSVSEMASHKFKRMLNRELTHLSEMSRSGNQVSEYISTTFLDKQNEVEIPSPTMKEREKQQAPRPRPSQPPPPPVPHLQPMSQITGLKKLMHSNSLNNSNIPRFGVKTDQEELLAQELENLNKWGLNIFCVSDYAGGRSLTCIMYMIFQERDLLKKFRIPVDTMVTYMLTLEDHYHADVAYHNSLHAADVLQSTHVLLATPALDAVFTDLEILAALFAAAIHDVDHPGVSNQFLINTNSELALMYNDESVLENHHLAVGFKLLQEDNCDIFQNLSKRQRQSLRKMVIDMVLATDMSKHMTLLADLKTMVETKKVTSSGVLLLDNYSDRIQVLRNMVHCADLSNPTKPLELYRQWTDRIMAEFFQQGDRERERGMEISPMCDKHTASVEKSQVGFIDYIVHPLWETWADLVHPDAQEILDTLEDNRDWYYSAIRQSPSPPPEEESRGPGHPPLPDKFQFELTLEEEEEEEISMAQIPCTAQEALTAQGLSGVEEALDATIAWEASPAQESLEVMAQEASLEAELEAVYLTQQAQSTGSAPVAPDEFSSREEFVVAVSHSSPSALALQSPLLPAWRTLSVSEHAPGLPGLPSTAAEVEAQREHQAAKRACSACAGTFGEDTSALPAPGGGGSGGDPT
# How it was run: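 Fluorescent substrate turnover by recombinant PDE4A1 read after 1 h by mobility-shift separation. Primary duplicate screen at 25 uM; hits retested in concentration series with a 50 uM maximum, relative to DMSO.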
# [8] = biological target: human Protein Phosphatase, Mg2+/Mn2+ Dependent 1A (PPM1A), PPM1A (gene 5494) (UniProt P35813); assay: NVS_ENZ_hPPM1A: NovaScreen (NVS) Enzymatic Assay for human Protein Phosphatase, Mg2+/Mn2+ Dependent 1A (PPM1A) (AID 2283198)
# Chain of human Protein Phosphatase, Mg2+/Mn2+ Dependent 1A (PPM1A), PPM1A (gene 5494) (P35813 whole entry, looked up): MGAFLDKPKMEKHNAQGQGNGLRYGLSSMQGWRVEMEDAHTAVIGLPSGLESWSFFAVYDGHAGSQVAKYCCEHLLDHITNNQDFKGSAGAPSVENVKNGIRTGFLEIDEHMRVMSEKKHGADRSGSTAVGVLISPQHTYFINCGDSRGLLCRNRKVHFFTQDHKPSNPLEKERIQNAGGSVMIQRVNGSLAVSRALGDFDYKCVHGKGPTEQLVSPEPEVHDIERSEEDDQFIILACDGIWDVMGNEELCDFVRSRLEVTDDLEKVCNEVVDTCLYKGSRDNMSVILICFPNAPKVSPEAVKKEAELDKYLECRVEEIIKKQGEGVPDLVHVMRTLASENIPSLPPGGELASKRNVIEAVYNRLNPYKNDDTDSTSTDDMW
# How it was run: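 Primary screen in duplicate at 25 uM, with actives then titrated to a maximum of 50 uM. Recombinant PPM1A dephosphorylation of fluorescent substrate measured at 1 h, with substrate and product separated by mobility shift; inhibition fitted against DMSO.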
# [9] = biological target: human Matrix Metalloproteinase-9 (MMP9), MMP9 (gene 4318) (UniProt P14780); assay: NVS_ENZ_hMMP9: NovaScreen (NVS) Enzymatic Assay for human Matrix Metalloproteinase-9 (MMP9) (AID 2283190);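 further: cell-free recombinant MMP9 protease activity read by fluorescent substrate signal; active means inhibition seen as loss of fluorescence signal versus DMSO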
# Chain of human Matrix Metalloproteinase-9 (MMP9), MMP9 (gene 4318) (P14780 whole entry, looked up): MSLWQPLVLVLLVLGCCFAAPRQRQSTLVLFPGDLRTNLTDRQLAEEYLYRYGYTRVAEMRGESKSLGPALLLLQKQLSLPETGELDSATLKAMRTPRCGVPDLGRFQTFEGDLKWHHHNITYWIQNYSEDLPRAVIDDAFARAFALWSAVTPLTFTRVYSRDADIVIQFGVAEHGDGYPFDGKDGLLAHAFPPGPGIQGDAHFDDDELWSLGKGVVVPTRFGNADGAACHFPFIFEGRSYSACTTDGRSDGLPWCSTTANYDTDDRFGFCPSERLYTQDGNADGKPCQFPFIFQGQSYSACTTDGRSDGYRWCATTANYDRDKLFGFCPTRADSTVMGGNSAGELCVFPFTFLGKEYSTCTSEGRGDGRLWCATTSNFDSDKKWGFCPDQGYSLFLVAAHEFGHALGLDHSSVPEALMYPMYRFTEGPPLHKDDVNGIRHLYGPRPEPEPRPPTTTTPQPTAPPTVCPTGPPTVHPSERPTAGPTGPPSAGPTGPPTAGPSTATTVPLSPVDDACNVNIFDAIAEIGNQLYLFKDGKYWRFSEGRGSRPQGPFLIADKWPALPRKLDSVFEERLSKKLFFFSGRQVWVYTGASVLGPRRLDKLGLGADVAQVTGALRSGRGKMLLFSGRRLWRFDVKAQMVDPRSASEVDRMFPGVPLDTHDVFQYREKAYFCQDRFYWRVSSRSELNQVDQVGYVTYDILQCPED
# How it was run: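 Cell-free recombinant MMP9 enzyme activity measured by fluorescence intensity 1 h after dosing. Primary screen in duplicate at 25 uM, actives followed in concentration series; loss of signal relative to DMSO.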
# [10] = biological target: human Phosphodiesterase 5 (PDE5), PDE5A (gene 8654) (UniProt O76074); assay: NVS_ENZ_hPDE5: NovaScreen (NVS) Enzymatic Assay for human Phosphodiesterase 5 (PDE5) (AID 2283194)
# How it was run: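 Screening began in duplicate at 25 uM, with actives taken into concentration-response. Enzyme activity of recombinant PDE5 toward its substrate was measured at 1 h by fluorescence mobility-shift detection, relative to DMSO controls.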
smiles,measurement,setting,value
CCCCCCCCCCCCc1cccc(S(=O)(=O)O)c1,AC50,[1],9.41 µM (active)
same,AC50,[2],12.9 µM (active)
same,AC50,[3],7.17 µM (active)
same,AC50,[4],35.3 µM (active)
CCCCCCCCCCCCOS(=O)(=O)O,AC50,[1],7.91 µM (active)
COc1nn(C(=O)NS(=O)(=O)c2ccccc2OC(F)(F)F)c(=O)n1C,outcome,[5],inactive
Clc1cccc(Cl)c1Cl,AC50,[6],11.5 µM (active)
O=C(N[C@H]1CN2CCC1CC2)c1ccc2c(c1)OCCO2,outcome,[7],inactive
same,outcome,[8],inactive
O=C1c2ccccc2C(=O)C1C(=O)C(c1ccccc1)c1ccc(Cl)cc1 (stereo not given),AC50,[3],16.8 µM (active)
COc1ccccc1N,AC50,[4],14.8 µM (active)
CCOC(=O)CCN(SN(C)C(=O)Oc1cccc2c1OC(C)(C)C2)C(C)C,AC50,[9],3.66 µM (active)
O=c1oc2ccccc2c(O)c1C(CC(O)c1ccc(-c2ccc(Br)cc2)cc1)c1ccccc1 (stereo not given),AC50,[9],0.436 µM (active)
Oc1c(Cl)cc(Cl)cc1Cl,outcome,[10],inactive
COC(=O)Nc1cccc(OC(=O)Nc2cccc(C)c2)c1,outcome,[10],inactive
